Drawing on paper PMC7819943, “Rice protein-binding microarrays: a tool to detect cis-acting elements near promoter regions in rice”, this text covers binding signal for 47 sequences.

In all, about 68,000 sequences were measured (“fluorescence intensity (a.u.)”: median about 9,100, highest 2% from about 16,000 on). This excerpt belongs to a sample that is enriched for the highest values.

For the test, the target named is OsWRKY34 (Oryza sativa, UniProt Q0JBA9 1-250). Description: protein-binding microarray (RPBM); PBS, 2% BSA, 51.3 ng/ul salmon testes DNA, 50 uM zinc acetate, 200 nM TF, 25 C, 1 h; high values mean tight binding. The conditions noted are these: protein: recombinant; tags: N-terminal polyhistidine and DsRed monomer fusion (pET32a); label: CyDye5-dUTP incorporated in the synthesized complementary strand; 3' TTTTT single-stranded linker to array surface; dsDNA, one strand shown. In outline: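 Per-feature fluorescence intensity (arbitrary units), read on an Axon 4000B scanner, is the binding signal. Transcription factors carrying an N-terminal polyhistidine tag and DsRed fusion were expressed in E. coli BL21-CodonPlus and purified on Ni–NTA. A custom Agilent array, made double-stranded by primer extension with Cy5-dUTP and blocked with 2% BSA, was incubated with 200 nM protein in PBS, 2% BSA, salmon testes DNA and 50 µM zinc acetate at 25 °C for 1 h and then washed.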
Sequence of OsWRKY34 (Q0JBA9 entry or part of it): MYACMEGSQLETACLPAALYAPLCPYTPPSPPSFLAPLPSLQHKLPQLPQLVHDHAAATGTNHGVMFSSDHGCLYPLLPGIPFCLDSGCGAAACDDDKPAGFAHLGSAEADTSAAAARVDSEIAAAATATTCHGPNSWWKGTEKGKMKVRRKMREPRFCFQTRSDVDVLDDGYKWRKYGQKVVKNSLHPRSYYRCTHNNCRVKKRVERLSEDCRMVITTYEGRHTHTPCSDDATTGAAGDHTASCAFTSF
As for “GCGGGATGGGGAGGCGGCGCCGCGAGGAGGAGGGGATGGGCGGAGTCACCTAGTGCAG”, the binding signal was 11900 fluorescence intensity (a.u.).
The figure for “AACTTTCTCCCACCGGCCACCGCGCGTCTCTTGCCACGACCGGAGTCACCTAGTGCAG” is 12200 fluorescence intensity (a.u.); for “CATCGCCACCACCGCAGCCGCCTCTCAATTAGGAACACGTCGGAGTCACCTAGTGCAG” it is 10300 fluorescence intensity (a.u.); for “TCATCTCACGCTGTTGACTTTCTCTTTTTTTTTCGGGGAGCGGAGTCACCTAGTGCAG” it is 18000 fluorescence intensity (a.u.).
The figure for “AGCACCACCACCACCCCAGCGCCTCCTACTCCACCGGCTCCGGAGTCACCTAGTGCAG” is 8830 fluorescence intensity (a.u.); for “CCTCCTAGTTCCCTCGGCATGCAGACGATCTGCCAGTTTACGGAGTCACCTAGTGCAG” it is 11700 fluorescence intensity (a.u.).
Turning to “TCTGGGTATCCTCTGTTATGTCATCTTCACCTCCATTTGGCGGAGTCACCTAGTGCAG”, the binding signal was 8690 fluorescence intensity (a.u.).
The figure for “CGATCTTGCCCTGGTTGGTTGGTGGTGGTGGTGGGTTTTGCGGAGTCACCTAGTGCAG” is 37100 fluorescence intensity (a.u.); for “GCTCTTATCCCGAGCTCGTGTCACTGGTGGGGTGGGGCCCCGGAGTCACCTAGTGCAG” it is 16600 fluorescence intensity (a.u.).
To “GACGCCGTTGACTTTTTGACCAACGTTTGACCTTTCGTCTCGGAGTCACCTAGTGCAG” belongs 31400 fluorescence intensity (a.u.); to “GTTCCTTTCAGAAACTGGCATTCGAGTTTTGAGTTTCTCGCGGAGTCACCTAGTGCAG”, 8720 fluorescence intensity (a.u.); to “ATCGTTTGGGGTCATTTTCTGCGGTTTGGTGGTGTTGTGCCGGAGTCACCTAGTGCAG”, 11100 fluorescence intensity (a.u.).
As to “CATGCCAGGTGTTGGGCCTCATCGTCGGCCGCTTAGTATCCGGAGTCACCTAGTGCAG”, the binding signal was 8380 fluorescence intensity (a.u.).
To “TTCATATCTGCTTTTTCCTATATATGTGTGTGTGACTGCACGGAGTCACCTAGTGCAG” belongs 9710 fluorescence intensity (a.u.); to “ACAAATGGTCAAACGTTGGTCGAAAAGTCAACGGCGTCATCGGAGTCACCTAGTGCAG”, 13700 fluorescence intensity (a.u.).
To “TGGGGATGTGTTGTGGTGAGCTGGAAAGTGCAAACTGGTTCGGAGTCACCTAGTGCAG” belongs 9630 fluorescence intensity (a.u.); to “GCGGGAGGAGAGCGGCGGGCGGCGGGCGGCGGCGGCTGTGCGGAGTCACCTAGTGCAG”, 9520 fluorescence intensity (a.u.).
As for “CTTTAATAGTATAGCCAACTACTACCTCGGAATCACCTATCGGAGTCACCTAGTGCAG”, the binding signal was 20300 fluorescence intensity (a.u.).
The figure for “CATGTTAATTTTCTACTACAGCTTAGGTTGATGCTATGTTCGGAGTCACCTAGTGCAG” is 8270 fluorescence intensity (a.u.); for “CTAAATGTTTGACGCCGTTGACTTTTTAAATATGTTTGACCGGAGTCACCTAGTGCAG” it is 32300 fluorescence intensity (a.u.); for “AAGTTTTCGCGTCCAACTTTCATCGTTCGTCTTATTTGAACGGAGTCACCTAGTGCAG” it is 10600 fluorescence intensity (a.u.).
The figure for “GCTGTGGGTAGGCCGGCGCCGCCGGCCGACGGGTGGGGAGCGGAGTCACCTAGTGCAG” is 8420 fluorescence intensity (a.u.); for “CTTAGCTCGTATGTAGACTTTTGATGGCTTAATCCTATTTCGGAGTCACCTAGTGCAG” it is 8550 fluorescence intensity (a.u.); for “ACTGCTTTGTTCTATTTGATTATTTTTTTACTCATCAGATCGGAGTCACCTAGTGCAG” it is 15900 fluorescence intensity (a.u.).
To “CTGCCGCTCTGGTTCTCCAACTCTGCATACATATACCTCTCGGAGTCACCTAGTGCAG” belongs 12000 fluorescence intensity (a.u.); to “CCAGTGGTGGAGTGGAGTGGTGGTGGGGAGACGTGAGGAGCGGAGTCACCTAGTGCAG”, 8630 fluorescence intensity (a.u.).
On to “TGGTACTGCGTGCGGTGGGGTAGGAGTAGGAGGTTTCTTTCGGAGTCACCTAGTGCAG”, for which the binding signal was 16600 fluorescence intensity (a.u.).
As to “GTCTACATGAACCATTCCAAATGACTTTTATAGGATTTCACGGAGTCACCTAGTGCAG”, the binding signal was 8340 fluorescence intensity (a.u.).
The figure for “GTTACCCCGATTAGTTAGTTTATGTTGTACATGCTGTTGACGGAGTCACCTAGTGCAG” is 11000 fluorescence intensity (a.u.).
The figure for “CTATGAAGTTAAAAATACGCTCATCAGAAAGGATATATTTCGGAGTCACCTAGTGCAG” is 57200 fluorescence intensity (a.u.); for “TTACATTTTAGGACATATATTTGGGGAGCTTCTTGGCTGTCGGAGTCACCTAGTGCAG” it is 10800 fluorescence intensity (a.u.); for “AGGCGAGCGAGGCGGGTGGGCGGGGAGCGAACCAACGACGCGGAGTCACCTAGTGCAG” it is 8840 fluorescence intensity (a.u.).
To “CATTCCTATCAAAATCCTACGTTTTTCCTATTCCTACGTTCGGAGTCACCTAGTGCAG” belongs 9840 fluorescence intensity (a.u.); to “GACAGCGTGAATTCGAGGGATTTCTTGGCTGGTTTGGTTGCGGAGTCACCTAGTGCAG”, 10100 fluorescence intensity (a.u.); to “GTCAACGATCCGGCGTCTGTTCCACTTCTACCCTCCCATCCGGAGTCACCTAGTGCAG”, 8250 fluorescence intensity (a.u.).
As for “CAACAACATCATCATCGCTCACATCCGCATCTCCACACAACGGAGTCACCTAGTGCAG”, the binding signal is 13500 fluorescence intensity (a.u.).
To “CAAAACAGAAGAGCCAGGTTAGTTTAGTTGGTCATATTCACGGAGTCACCTAGTGCAG” belongs 8310 fluorescence intensity (a.u.); to “GAGCGGGGAGGCGGCGGATCTAGGGTTTGGTTGGGTTTTTCGGAGTCACCTAGTGCAG”, 15300 fluorescence intensity (a.u.); to “CAACATCTTCTTTAGTTGCTCACACTTTTTCTTAGAATCACGGAGTCACCTAGTGCAG”, 8340 fluorescence intensity (a.u.).
To “TCTATATTGCTATTTTCATTTTAAAACTATTTCTTGCCACCGGAGTCACCTAGTGCAG” belongs 10300 fluorescence intensity (a.u.); to “TTTGGTCAAACTTAAAAAAGTTTGACTACAACTAAATTCACGGAGTCACCTAGTGCAG”, 8740 fluorescence intensity (a.u.); to “TACCTACTTTCTCATCTTAAGCAATCACTTCGACTTTAATCGGAGTCACCTAGTGCAG”, 9820 fluorescence intensity (a.u.).
To “TTTTTAATAGATGACGCTGTTGACTTTTTCCCACATGTTTCGGAGTCACCTAGTGCAG” belongs 24200 fluorescence intensity (a.u.); to “CTGGGGTTAGTTCTATGGATATTTGCTACTCCTGTTGATACGGAGTCACCTAGTGCAG”, 8220 fluorescence intensity (a.u.); to “GCCTACTCCTACTTGTACATACTTGCTTTTTTTTTTTTTCCGGAGTCACCTAGTGCAG”, 17500 fluorescence intensity (a.u.).
For the sequence “TGTTTTTGCTTCTCTTCCTTTTGCTGGAGCTTATTGGTTTCGGAGTCACCTAGTGCAG”, the binding signal is 10100 fluorescence intensity (a.u.).
To “GTTTCTTGGTCGTGGGGTCGAGGAGGTGGTGGGTGGTGGTCGGAGTCACCTAGTGCAG” belongs 14800 fluorescence intensity (a.u.).
